G9a block – qHTS Assay for Inhibitors of Histone Lysine Methyltransferase G9a. G9a H3K9 monomethylation, AlphaScreen, 2 h. Potency, µM (titrated, usually from 102 µM), for the others: top-dose activity, negative = inhibition, usual class: inhibitors. hit rate 8.8% among 350,000; note: % is set by controls: 0 for no effect and ±100 for the full control effect; nearly all actives have a fitted effect of over 75% in size
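Readings reflect AlphaScreen signal from monomethyl-H3K9 antibody detection. HMT at 20 nM; substrate b-H3K9 500 nM; cofactor SAM 20 uM; 2 h RT reaction; compounds tested as titrations in qHTS with 15 min preincubation.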
L3MBTL1 block – qHTS Assay for the Inhibitors of L3MBTL1. Lethal(3)malignant brain tumor-like protein 1 (Homo sapiens), Q9Y468. AlphaScreen L3MBTL1–H3K9me1 peptide binding. Potency, µM (doses to about 57.1 µM), without a hit: at the top dose activity, negative = inhibition, usual class: inhibitors. hit rate 0.66% among 230,000; note: % is set by controls: 0 for no effect and ±100 for the full control effect; nearly all actives have a fitted effect of over 60% in size
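Displacement of a biotinylated histone H3(1-15) peptide monomethylated at Lys9 (75 nM) from L3MBTL1 (50 nM) was measured by AlphaScreen after a 30 min room-temperature compound incubation; cefsulodin titration served as intraplate control.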
HP1b binding inh – HTS for Inhibitors of HP1-beta Chromodomain Interactions with Methylated Histone Tails. Chromobox protein homolog 1 (Homo sapiens), P83916. AlphaScreen HP1-beta / biotin-H3K9me3 peptide binding. Potency, µM (highest dose often 114 µM), for inactives: at the top dose activity change, negative = inhibition, usual class: inhibitors. hit rate 0.56% among 390,000. AID 540317, 2011; note: nearly all actives have a fitted effect of over 70% in size
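AlphaScreen: HP1-beta (50 nM) preformed 30 min with biotin-H3(1-18)K9me3 peptide (50 nM) in PBS pH 7.4, 0.01% Tween-20. Compound added for 30 min at RT, then streptavidin donor/nickel chelate acceptor beads (10 ug/mL) for 30 min.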
JMJD2A Tudor – qHTS Assay for Inhibitors of JMJD2A-Tudor Domain; AlphaScreen JMJD2A-Tudor / H3K4me3 peptide binding; hit rate 4.4% among 390,000; Potency, µM (top dose mostly 114 µM), inactives show at the highest dose activity change, negative = inhibition, hits mostly inhibitors; Lysine-specific demethylase 4A (Homo sapiens), O75164; note: % is set by controls: 0 for no effect and ±100 for the full control effect; nearly all actives have a fitted effect of over 50% in size
BAZ2B block – qHTS Assay for Inhibitors of BAZ2B. Bromodomain adjacent to zinc finger domain protein 2B (Homo sapiens), Q9UIF8. hit rate 4.4% among 360,000. Potency, µM (top dose mostly 114 µM), for inactives: at the highest dose activity change, negative = inhibition, hits mostly inhibitors. AlphaScreen BAZ2B-H3K14Ac peptide displacement. AID 504333, 2011; note: % is set by controls: 0 for no effect and ±100 for the full control effect; nearly all actives have a fitted effect of over 60% in size
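BAZ2B (50 nM) with biotin-H3(5-23)K14Ac peptide (50 nM) in PBS pH 7.4, 0.01% Tween-20, preformed 30 min, then compound 30 min at room temperature; top concentration 110uM. AlphaScreen streptavidin donor/nickel chelate acceptor beads (10 ug/mL final), 20 min dark, signal read.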
Starred values were filed as active, the others as inactive; ? = inconclusive; / = no result given; ! = not active in a repeat; [ ] = dose if it differs, or a comment. Shown are actives, neighbours in structure and some others; about 11% of the full set was active somewhere. Calls come from the whole dose curve; as a rule, active = well fitted inhibition curve with a large enough effect; inconclusive = small, poorly fitted or top-dose-only effect; inactive = no such curve, though single readings can be large or run the other way. Potency is the fitted concentration of half-maximal effect.

SMILES	G9a block	L3MBTL1 block	HP1b binding inh	JMJD2A Tudor	BAZ2B block
COc1cccc(C(=O)NCCS(=O)(=O)N2CCCC2)c1	31.6µM*	2.3%	19.9%	-7.6%	-1.8%
CCOc1ccc(NC(=O)CN2C(=O)COc3ccc(S(=O)(=O)Nc4ccccc4)cc32)cc1	-31.1%[59 µM]	/	16.2%	-19.3%	-27.7%
OCCNc1nc(-c2cccs2)nc2ccccc12	/	/	14.2%	1.4%	/
Cc1ccc(Cl)cc1N1CCN(C2(c3ccccc3)C(=O)c3ccccc3C2=O)CC1	?	/	-3.7%	?	?
NC(N)=NS(=O)(=O)c1ccc(NC(=S)NC(=O)c2ccc3c(c2)OCO3)cc1	44.7µM*	/	14.1%	-3.4%	-26.6%
CCOc1ccc(CNC(=O)C2CCN(C3=NS(=O)(=O)C(c4ccc(C)cc4)=C3CC)CC2)cc1	-36.1%[59 µM]	/	12.9%	-11.3%	-9.2%
COc1cccc(C2c3c(ncn(-c4ccccc4Br)c3=N)Oc3ccc4ccccc4c32)c1 (centres undefined)	/	/	/	50.1µM*	/
CCOC(=O)C(C)Sc1nc(-c2ccco2)cc(C(F)(F)F)c1C#N (centres undefined)	39.8µM*	12.4%	47.2%	-10.0%	19.2%
CCc1cccc(NC(=O)Cn2cc(C(=O)c3ccncc3)c(=O)c3cc(C)c(C)cc32)c1	-1.5%[59 µM]	/	22.7%[57 µM]	?	-12.2%
O=C(NCCCO)/C(=C\c1ccco1)NC(=O)c1ccco1	70.8µM*	-6.8%	24.9%	-13.3%	-5.8%
Cc1ccc(C(=O)N/C(=C\c2cn(C)c3ccccc23)C(=O)NCCCN2CCOCC2)cc1	-12.0%[0.0925 µM]	/	16.4%	-11.7%	-7.2%
CC(=O)OC[C@H]1O[C@@H](O/N=C(\C)CCN2CCCCc3nc(C)c(C)cc32)[C@H](OC(C)=O)[C@@H](OC(C)=O)[C@@H]1OC(C)=O	?	-1.0%	/	/	-21.2%
Cc1ccc(CNC(=O)CS(=O)(=O)Cc2nc(-c3ccccc3C)oc2C)cc1	-3.9%[59 µM]	/	29.3%	7.4%	-14.0%
Cc1ccc(OCC(=O)Nc2ccc3oc(=O)ccc3c2)cc1	-2.2%	/	29.7%	-14.1%	9.7%
CN(C)/C=C1\SC(=S)N(c2ccc(Br)cc2)C1=O	44.7µM*	/	-10.6%	?	39.8µM*
Cc1ccc2c(c1)N(CC(=O)NCCCN1CCCCC1)C(=O)CO2	15.9%	/	14.8%	-2.1%	-6.1%
CCOc1ccc(C(c2c(O)cc(C)n(CCOC)c2=O)N2CCN(c3ccccc3)CC2)cc1 (centres undefined)	?	/	10.9%[57 µM]	?	1.4%
CC1CCc2c(sc3nnn(Cc4cccc(C(=O)OC(C)C)c4)c(=O)c23)C1 (centres undefined)	17.8µM*	/	35.1%	5.7%	3.3%
COc1ccc(-c2ccc(=O)n(CC(=O)NCc3ccco3)n2)cc1	?	-9.7%	0.2%	?	?
C#CCOCCOCCOCCNc1nc(N2CCN(C(=O)[C@H](CCCCN)n3cc([C@@H](N)C(C)CC)nn3)CC2)nc(N2CCN(C(=O)[C@H](CCCCN)n3cc([C@@H](N)CC(C)C)nn3)CC2)n1 (some centres undefined)	?	0.5%	22.6%	?	70.8µM*
O=C(Cn1c(=O)n(Cc2ccco2)c(=O)c2c3c(sc21)CCCCC3)Nc1ccccc1	/	?	-29.1%	31.6µM*	50.1µM*
Cc1cc(C)n(-c2nc(SCCN(C)C)c3c4c(sc3n2)CCCC4)n1	/	-7.4%	2.4%	56.2µM*	?
CSc1ccccc1NC(=O)C1=CC(c2cccs2)=NS(=O)(=O)N1C	35.5µM*	-6.1%	-4.2%	?	-37.5%
Cn1cc(CN2CC3C[C@@H]4CC2C[C@H](C3)C4)c(-c2ccc3c(c2)OCCO3)n1	50.1µM*	-4.6%	25.3%	-11.5%	?
O=C(O)CCNC(=O)/C(=C\c1ccco1)NC(=O)c1ccco1	22.4µM*	?	33.5%	-12.6%	-0.4%
SMILES	G9a block	L3MBTL1 block	HP1b binding inh	JMJD2A Tudor	BAZ2B block
COc1ccc(CNC(=O)c2cnc(N(C)C)nc2)cc1	31.2%[59 µM]	/	36.9%	2.3%	6.1%
N#C/C(=N\Nc1ccc(Cl)cc1)C(=O)c1ccsc1	/	-0.6%	?	?	25.1µM*
Cc1nc2c(o1)CCc1ccccc1C2N1CCN(C)CC1 (centres undefined)	5.8%[59 µM]	?	7.1%	89.1µM*!	-36.4%
C=CCNC(=O)c1ccc(NC(=O)CC2SC(N3CCCC3)=NC2=O)cc1 (centres undefined)	-5.9%[0.501 µM]	11.0%	9.6%	-10.3%	-0.1%
CCCOc1ccc(-c2cccc(NS(=O)(=O)c3ccc(CC)cc3)c2)nn1	-0.9%[59 µM]	/	-7.5%[57 µM]	-29.7%	-9.2%
CCC(=Cc1ccc(CC)cn1)CC	39.8µM*	53.9%	15.3%[57 µM]	-4.1%	?
CN1CCN(C(=S)NC(=O)/C=C/c2ccccc2Cl)CC1	44.7µM*	-2.3%	14.5%	-24.1%	-30.7%
COc1ccc(S(=O)(=O)NCc2ccc3c(c2)CCN3C(=O)c2ccccc2)cc1OC	11.7%[59 µM]	/	14.2%[57 µM]	-34.1%	-1.3%
Nc1cccc2c1nnn2C1OC(CO)C(O)C(O)C1O (centres undefined)	3.3%	0.9%	/	/	-16.0%
Cc1nn2c(=S)[nH]nc2[nH]c1=O	7.08µM*	6.3%	-16.3%	28.2µM*	/
COC(=O)c1nc(N)sc1-c1ccc(Cl)cc1	44.7µM*	?	23.3%	-9.4%	-23.8%
COC(=O)c1sc2c(c1C)c(=O)n(-c1ccccc1)c(=O)n2CC(=O)Nc1cccc(C)c1	4.6%[59 µM]	/	2.8%	-13.7%	-2.7%
COc1cccc(C(=O)Nc2c3c(nn2-c2ccc(C)cc2C)CS(=O)(=O)C3)c1OC	-23.3%[59 µM]	/	41.1%	?	-3.8%
Cc1cc(OCCN2CCC(Cc3ccccc3)CC2)ccc1[N+](=O)[O-]	39.8µM*	/	?	?	?
Cc1ccc(-c2nnc(N(C)C(=O)C3CCCO3)s2)cn1 (centres undefined)	44.7µM*	-2.3%	39.8%	-13.2%	?
O=C1CC(N2CCN(c3ccccc3Cl)CC2)C(=O)N1c1ccc(F)cc1 (centres undefined)	50.1µM*	3.7%	15.7%	-12.2%	-2.9%
c1cc(CNCCCN2CCOCC2)ccn1	?	3.9%	36.0%	-1.4%	-3.5%
O=C1C(F)=CC(COC(c2ccccc2)(c2ccccc2)c2ccccc2)OC1n1cc(F)c(=O)[nH]c1=O (centres undefined)	/	/	-12.8%	50.1µM*	/
Cc1noc(C)c1-c1ccc2ncnc(NCc3cccc(-c4ccccc4)c3)c2c1	8.3%[12.7 µM]	-5.5%	/	-29.7%	-10.6%
CN(C)C1(CNC(=O)C2CCN(S(=O)(=O)c3c(Cl)cccc3Cl)CC2)CCCCC1	-28.3%	6.7%	10.6%	-15.6%	8.2%
CCc1ccc(-n2c(SCc3nc(-c4cc(OC)ccc4OC)no3)nnc2-c2ccccc2)cc1	?	/	7.6%	-35.4%	-27.5%
COc1ccccc1NC(=O)N1CCN(C)CC1	20µM*	1.1%	-28.8%	39.8µM*	50.1µM*
COCCn1c(SCCN2CCCCC2)nc2ccccc2c1=O	?	-8.4%	?	2.24µM*	?
CNC(=S)N(CCc1c(C)[nH]c2ccc(C)cc12)Cc1ccc(OC)c(OC)c1	50.1µM*	-2.6%	-1.5%	?	31.6µM*
CCC(=O)N1CCN(c2ccc(NC(=O)COc3ccccc3Cl)cc2)CC1	15.8µM*	/	26.3%	-25.0%	-7.8%
